According to PubChem BioAssay (NCATS):
Unmarked numbers belong to inactive results. Records with an inconclusive call do not appear. The source made the active and inactive calls. Unless noted, calls come from the whole dose curve; as a rule, active = well fitted curve in either direction with a large enough effect (not every such curve was filed as active); inconclusive = small, poorly fitted or top-dose-only effect, or another doubt; inactive = flat fitted curve, though single readings scatter.

Legend:
[1] = molecular target: Lysosomal acid glucosylceramidase (Homo sapiens) (UniProt P04062); test: Glucocerebrosidase-p2 (AID 348; in the data active = potency below about 10 µM; note: potency is the fitted concentration of half-maximal effect); conditions: purified GBA, blue fluorogenic substrate, 40 min
Procedure, shortened: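 Compounds titrated from 0.6 nM upwards against 0.2 nM enzyme in pH 5.9 citric acid/KH2PO4, taurocholate, tween-20; blue fluorogenic substrate 80 uM, 40 min room temperature, stopped and read Ex 365/Em 440 for AC50.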

[2] = AP1 Signaling Pathway (AID 357); conditions: ME-180 AP-1-bla reporter, EGF-induced, beta-lactamase ratio, 5 h; at 7.69 µM (top of the series) unless noted;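 note: ME-180 reporter cells stimulated with EGF at its EC50 level; % is set by controls: 0 for no effect and ±100 for the full control effect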
Procedure, shortened: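 AP-1-bla ME-180 cells, Opti-MEM + 0.5% dialyzed FBS, plated overnight 37 °C. Cpd titration + EC50 EGF, 5 h 37 °C. CCF4 2.5 h RT; ex 405, em 460/530 ratio → %activity, AC50.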

[3] = molecular target: Cytochrome P450 1A2 (Homo sapiens) (UniProt P05177); test: p450-cyp1a2 (AID 410; calls by dose curve; note: potency is the fitted concentration of half-maximal effect;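 for activity change, negative = inhibition: -100% = full effect of reference inhibitor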); conditions: recombinant CYP1A2, luciferin-ME demethylation, luminescence; series mostly up to 11.4 µM
Procedure, shortened: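 Luminescent readout of luciferin formed from Luciferin-ME by human CYP1A2; data normalized against complete inhibition by 57 uM furafylline. Enzyme 20nM, substrate 100uM at Km, 100mM KPO4 buffer, 60 min reaction at room temperature.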

[4] = NFAT Signaling Pathway (AID 444); conditions: Jurkat NFAT-bla M1, carbachol, beta-lactamase ratio, 5 h; at 7.69 µM (top of the series) unless noted;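 note: carbachol stimulus at about its EC50 of 1 µM final; % is set by controls: 0 for no effect and ±100 for the full control effect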
Procedure, shortened: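 Jurkat cells carrying an NFAT-driven β-lactamase reporter and co-transfected muscarinic M1 receptor were treated with compound plus carbachol (1 uM final, an EC50 level) for 5 h at 37 °C. CCF4 loading followed for 1 h at RT; 460/530 nm ratio gave %activity.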

[5] = Stat Signaling Pathway (AID 446); conditions: ME-180 SIE beta-lactamase reporter, IL-6 stimulated, 5 h; at 7.69 µM (top of the series) unless noted;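 note: ME-180 cervical cancer cells given 40 pM IL-6 alongside compound; SIE-controlled beta-lactamase reporter measured as 460/530 nm FRET emission ratio; % is set by controls: 0 for no effect and ±100 for the full control effect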
Procedure, shortened: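 IL-6/STAT signaling read in ME-180 cells via an SIE beta-lactamase reporter. Stimulus was 40 pM IL-6 (its AC50) for 5 hrs, so both activation and inhibition register.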

[6] = molecular target: Glucocorticoid receptor (Homo sapiens) (UniProt P04150); test: GR-GFP Redistribution (AID 450;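 active = compounds whose dose series gives a full or clear partial fitted curve of increased nuclear translocation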; note: potency is the fitted concentration of half-maximal effect); conditions: U2OS GR-GFP nuclear translocation, laser cytometry, 2 h
[7] = molecular target: Glucocorticoid receptor (Homo sapiens) (UniProt P04150); test: GR-EFC Redistribution (AID 451; calls by dose curve; note: potency is the fitted concentration of half-maximal effect); conditions: CHO-K1 GR-EFC translocation, beta-gal luminescence, 2 h
Procedure, shortened: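 CHO-K1 cells stably expressing nuclear-localized β-gal enzyme acceptor and GR fused C-terminally to the enzyme donor fragment; ligand-driven nuclear translocation restores β-gal by complementation. Compounds titrated up to 46 uM final, 2 h at 37 °C; luminescence read.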

[8] = molecular target: Mitogen-activated protein kinase 10 (Mus musculus) (UniProt Q61831); test: JNK3 AlphaScreen Assay (AID 530); conditions: JNK3 lysate, c-Jun phosphorylation; series mostly up to 11.4 µM;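 note: kinase came from lysate of stimulated human HepG2 cells; signal reports phosphorylation of biotinylated GST-cJun 1-79 at Ser73 with 10 µM ATP; % is set by controls: 0 for no effect and ±100 for the full control effect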
Procedure, shortened: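 Inhibitors reduce antibody binding to phosphorylated biotin-cJun, lowering AlphaScreen luminescence. Lysates from HepG2 cells pre-activated by IL-1beta plus TNF-alpha supplied JNK3; compounds were titrated.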

[9] = molecular target: 3',5'-cyclic-AMP phosphodiesterase 4B (Homo sapiens) (UniProt Q07343); test: qHTS Assay for Inhibitors of PDE-IV (AID 607; active = well fitted activation curve with a large enough effect in the main read-out, with a control signal flat, not every such curve was filed as active; note: % of control where 0% means no effect); conditions: HEK293 ACTOne CNG channel cells, membrane potential fluorescence; series mostly up to 22.9 µM
Procedure, shortened: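 Live HEK293 cells with a modified cyclic nucleotide-gated (CNG) channel report intracellular cAMP via membrane-potential dye fluorescence (ex 535/em 590 nm). Endogenous PDE-IV was targeted. Compounds were tested at up to 22.9 uM final; RO 20-1724 100 uM served as control.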

[10] = molecular target: Cytochrome P450 2C19 (Homo sapiens) (UniProt P33261); test: qHTS Assay for Inhibitors and Substrates of Cytochrome P450 2C19 (AID 899; active = well fitted inhibition curve with a large enough effect; note: nearly all actives have a fitted effect of over 60% in size; note: potency is the fitted concentration of half-maximal effect); conditions: recombinant CYP2C19, luciferin-H EGE luminescence; series mostly up to 11.4 µM
Procedure, shortened: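 NADPH-dependent conversion of Luciferin-H EGE (10uM, at KM) by 5nM enzyme in 50mM KPO4, 60 min at 37C following 10 min compound preincubation. Stopped with luciferin detection buffer; luminescence read after 20 min.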

[11] = molecular target: Cytochrome P450 2D6 (Homo sapiens) (UniProt P10635); test: qHTS Assay for Inhibitors and Substrates of Cytochrome P450 2D6 (AID 891; active = well fitted inhibition curve with a large enough effect; note: nearly all actives have a fitted effect of over 60% in size; note: potency is the fitted concentration of half-maximal effect); conditions: recombinant CYP2D6, luciferin-ME EGE luminescence; series mostly up to 11.4 µM
Procedure, shortened: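 Human CYP2D6 (5 nM) with 30 uM Luciferin-ME EGE (at Km) in 100 mM KPO4, compound preincubated 10 min, then NADPH regeneration system for 60 min at room temperature. Luciferin read by luminescence; normalized to 1.43 uM quinidine.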

[12] = qHTS Assay for Identification of Small Molecule Agonists for Hypoxia Response Element Signaling Pathway (AID 914; active = well fitted activation curve with a large enough effect in the signal ratio, with a control signal flat, not every such curve was filed as active; the % refers to the signal ratio; note: % of control where 0% means no effect); conditions: ME-180 (cervical carcinoma) HRE-bla reporter, beta-lactamase ratio, CoCl2, 17 h; activation: active compounds read high
Procedure, shortened: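 Compounds in a titration series were added to ME-180 reporter cells alongside an EC50 level of CoCl2. After 17 hours, beta-lactamase activity was read as the 460nm/530nm emission ratio of CCF4, giving AC50 values.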

Sequence of Lysosomal acid glucosylceramidase (Homo sapiens) (P04062 whole entry, looked up): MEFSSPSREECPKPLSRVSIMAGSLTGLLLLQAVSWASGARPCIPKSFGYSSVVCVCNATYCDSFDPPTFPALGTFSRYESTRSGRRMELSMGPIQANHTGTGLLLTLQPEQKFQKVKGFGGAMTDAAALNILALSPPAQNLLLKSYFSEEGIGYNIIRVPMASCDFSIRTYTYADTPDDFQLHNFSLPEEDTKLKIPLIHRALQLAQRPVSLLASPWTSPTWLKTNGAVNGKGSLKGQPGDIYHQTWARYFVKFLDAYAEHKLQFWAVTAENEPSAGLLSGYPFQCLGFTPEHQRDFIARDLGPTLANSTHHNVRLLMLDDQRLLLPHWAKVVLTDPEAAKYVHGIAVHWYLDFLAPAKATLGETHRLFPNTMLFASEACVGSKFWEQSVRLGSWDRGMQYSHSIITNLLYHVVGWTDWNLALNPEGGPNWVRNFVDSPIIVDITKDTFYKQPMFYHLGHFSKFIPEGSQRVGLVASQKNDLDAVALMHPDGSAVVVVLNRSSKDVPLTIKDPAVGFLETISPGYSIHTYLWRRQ
Sequence of 3',5'-cyclic-AMP phosphodiesterase 4B (Homo sapiens) (Q07343 whole entry, looked up): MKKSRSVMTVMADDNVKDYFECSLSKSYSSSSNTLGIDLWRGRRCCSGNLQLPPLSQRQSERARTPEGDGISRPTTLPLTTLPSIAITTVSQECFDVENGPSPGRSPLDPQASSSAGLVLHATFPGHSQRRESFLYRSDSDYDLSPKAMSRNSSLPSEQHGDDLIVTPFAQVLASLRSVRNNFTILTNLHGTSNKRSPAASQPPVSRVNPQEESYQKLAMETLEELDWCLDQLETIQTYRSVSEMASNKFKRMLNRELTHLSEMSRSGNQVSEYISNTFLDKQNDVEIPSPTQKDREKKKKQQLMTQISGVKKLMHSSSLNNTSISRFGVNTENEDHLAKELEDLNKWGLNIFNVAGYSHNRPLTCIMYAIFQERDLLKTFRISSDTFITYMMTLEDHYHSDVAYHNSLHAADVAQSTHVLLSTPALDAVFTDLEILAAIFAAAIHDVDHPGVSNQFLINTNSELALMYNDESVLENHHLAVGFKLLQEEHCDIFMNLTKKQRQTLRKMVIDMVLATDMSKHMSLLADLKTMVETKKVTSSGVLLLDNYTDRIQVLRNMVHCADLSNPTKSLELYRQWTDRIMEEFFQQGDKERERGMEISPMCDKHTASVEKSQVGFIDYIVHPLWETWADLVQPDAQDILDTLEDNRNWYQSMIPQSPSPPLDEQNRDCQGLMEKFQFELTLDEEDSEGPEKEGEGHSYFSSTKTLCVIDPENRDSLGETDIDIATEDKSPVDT
Sequence of Cytochrome P450 2C19 (Homo sapiens) (P33261 whole entry, looked up): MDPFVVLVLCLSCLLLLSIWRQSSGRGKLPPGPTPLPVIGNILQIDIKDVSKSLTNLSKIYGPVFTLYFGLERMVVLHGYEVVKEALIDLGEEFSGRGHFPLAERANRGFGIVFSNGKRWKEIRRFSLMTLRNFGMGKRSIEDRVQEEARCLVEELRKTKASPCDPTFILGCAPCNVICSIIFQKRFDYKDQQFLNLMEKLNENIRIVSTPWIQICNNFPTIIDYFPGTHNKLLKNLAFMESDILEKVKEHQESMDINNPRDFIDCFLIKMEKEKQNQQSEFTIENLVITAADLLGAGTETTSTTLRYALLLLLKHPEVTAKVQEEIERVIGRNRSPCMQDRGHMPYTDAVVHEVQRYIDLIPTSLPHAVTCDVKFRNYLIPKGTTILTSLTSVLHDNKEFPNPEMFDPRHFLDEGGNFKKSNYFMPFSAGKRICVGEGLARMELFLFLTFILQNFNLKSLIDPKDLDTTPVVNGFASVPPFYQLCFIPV
Sequence of Cytochrome P450 2D6 (Homo sapiens) (P10635 whole entry, looked up): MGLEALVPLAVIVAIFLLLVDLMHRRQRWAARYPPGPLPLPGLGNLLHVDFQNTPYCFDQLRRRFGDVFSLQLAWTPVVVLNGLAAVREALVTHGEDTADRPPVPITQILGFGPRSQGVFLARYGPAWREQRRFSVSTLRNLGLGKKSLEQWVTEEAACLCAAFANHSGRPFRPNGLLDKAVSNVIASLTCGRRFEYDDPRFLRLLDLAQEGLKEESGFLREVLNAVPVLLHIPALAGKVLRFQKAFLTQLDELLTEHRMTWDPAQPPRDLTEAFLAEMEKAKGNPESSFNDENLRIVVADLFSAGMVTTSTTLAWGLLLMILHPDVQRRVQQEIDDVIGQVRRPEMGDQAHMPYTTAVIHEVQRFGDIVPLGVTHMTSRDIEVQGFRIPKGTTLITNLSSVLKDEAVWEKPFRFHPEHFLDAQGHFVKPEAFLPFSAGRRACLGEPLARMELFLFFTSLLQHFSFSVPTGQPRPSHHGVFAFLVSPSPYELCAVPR
Sequence of Cytochrome P450 1A2 (Homo sapiens) (P05177 whole entry, looked up): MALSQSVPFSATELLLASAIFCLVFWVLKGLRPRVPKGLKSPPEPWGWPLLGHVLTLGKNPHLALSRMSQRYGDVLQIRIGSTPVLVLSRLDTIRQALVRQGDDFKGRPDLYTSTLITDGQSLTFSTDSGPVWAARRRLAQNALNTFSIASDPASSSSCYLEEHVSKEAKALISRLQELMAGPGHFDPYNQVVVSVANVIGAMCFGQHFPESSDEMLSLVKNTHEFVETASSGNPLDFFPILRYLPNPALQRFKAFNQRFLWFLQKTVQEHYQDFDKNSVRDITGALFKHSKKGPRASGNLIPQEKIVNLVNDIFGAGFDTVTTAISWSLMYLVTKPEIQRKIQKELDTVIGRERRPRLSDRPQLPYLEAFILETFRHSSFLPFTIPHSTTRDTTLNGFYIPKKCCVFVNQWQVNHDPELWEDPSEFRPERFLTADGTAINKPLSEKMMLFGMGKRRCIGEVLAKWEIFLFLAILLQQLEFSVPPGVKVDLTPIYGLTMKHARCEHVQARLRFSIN
Sequence of Glucocorticoid receptor (Homo sapiens) (P04150 whole entry, looked up, the tested form may be a part): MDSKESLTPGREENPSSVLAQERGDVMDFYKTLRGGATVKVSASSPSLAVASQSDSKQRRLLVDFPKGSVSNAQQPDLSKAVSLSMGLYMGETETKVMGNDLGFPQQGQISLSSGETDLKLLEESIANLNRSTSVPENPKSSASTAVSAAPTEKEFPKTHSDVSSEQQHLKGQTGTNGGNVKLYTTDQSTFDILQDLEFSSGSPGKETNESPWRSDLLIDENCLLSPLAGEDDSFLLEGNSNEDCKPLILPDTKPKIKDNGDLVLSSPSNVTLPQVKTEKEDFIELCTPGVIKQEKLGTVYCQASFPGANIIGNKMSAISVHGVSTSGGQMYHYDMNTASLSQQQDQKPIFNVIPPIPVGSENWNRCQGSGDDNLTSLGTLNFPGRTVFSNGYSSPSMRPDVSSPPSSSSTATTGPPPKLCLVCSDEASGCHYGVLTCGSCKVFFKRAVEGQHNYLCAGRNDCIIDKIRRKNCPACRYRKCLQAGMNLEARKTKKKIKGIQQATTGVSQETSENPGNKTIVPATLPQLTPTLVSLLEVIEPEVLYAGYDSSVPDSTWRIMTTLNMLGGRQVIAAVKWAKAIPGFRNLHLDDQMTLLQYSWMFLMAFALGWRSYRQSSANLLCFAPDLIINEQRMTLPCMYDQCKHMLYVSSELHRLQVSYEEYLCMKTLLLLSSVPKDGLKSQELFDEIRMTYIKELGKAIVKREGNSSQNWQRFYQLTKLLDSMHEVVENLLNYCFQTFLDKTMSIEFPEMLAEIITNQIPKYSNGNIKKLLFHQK

Cc1ccc([C@@]2(C)CC/C(=N/N=C3\CC[C@](C)(c4ccc(C)c(C)c4)c4cc(C)c(C)cc43)c3cc(C)c(C)cc32)cc1C
Potency [1]: > 11.4 µM
activity change, negative = inhibition [2]: 5.94%
Potency [3]: inactive
activity change, negative = inhibition [4]: 7.12%
activity, negative = inhibition [5]: 4.03%
Potency [6]: > 46 µM
Potency [7]: > 9.22 µM
Potency [8]: inactive
Potency [9]: inactive
Potency [10]: inactive

Cc1cc(C(C)(C)C)cc(CNC2CCCCC2)c1O
Potency [1]: > 11.4 µM
activity change, negative = inhibition [2]: 8.19%
Potency [3]: 3.16 µM (active)
activity change, negative = inhibition [4]: 22.7%
activity, negative = inhibition [5]: 10.5%
Potency [6]: > 46 µM
Potency [7]: > 9.22 µM
Potency [8]: inactive
Potency [9]: inactive
Potency [11]: 0.501 µM (active)
Potency [10]: 0.02 µM (active)

CN(C)CCNc1nc2c(c(=O)n(C)c(=O)n2C)n1C
Potency [1]: > 11.4 µM
activity change, negative = inhibition [2]: -7.15%
Potency [3]: inactive
activity change, negative = inhibition [4]: 4.81%
activity, negative = inhibition [5]: 9.47%
Potency [6]: > 46 µM
Potency [7]: > 9.22 µM
Potency [8]: inactive
Potency [9]: inactive
Potency [11]: inactive

CN(C)CCN(c1ccccn1)c1ccccn1
Potency [1]: > 11.4 µM
activity change, negative = inhibition [2]: 11.2%
Potency [3]: inactive
activity change, negative = inhibition [4]: 7.47%
activity, negative = inhibition [5]: 11.4%
Potency [6]: > 46 µM
Potency [7]: > 9.22 µM
Potency [8]: inactive
Potency [9]: inactive
Potency [10]: inactive

O=[N+]([O-])c1cc(Cc2cc([N+](=O)[O-])c3cccnc3c2O)c(O)c2ncccc12
Potency [1]: > 11.4 µM
activity change, negative = inhibition [2]: 18.2%
activity change, negative = inhibition [3]: -31.1% [at 2.29 µM]
activity change, negative = inhibition [4]: -16.4%
activity, negative = inhibition [5]: -1.87%
Potency [6]: > 46 µM
Potency [7]: > 9.22 µM
Potency [8]: inactive
Potency [9]: inactive
Potency [10]: 2.51 µM (active)

Nc1ccc(S(=O)(=O)NCCS(=O)(=O)O)cc1
Potency [1]: > 11.4 µM
activity change, negative = inhibition [2]: -2.08%
activity change, negative = inhibition [3]: -3.1% [at 2.29 µM]
activity change, negative = inhibition [4]: 6.94%
activity, negative = inhibition [5]: -3.3%
Potency [6]: > 46 µM
Potency [7]: > 9.22 µM
Potency [8]: inactive
Potency [9]: inactive
Potency [11]: inactive
activation [12]: -1.31%

O=S(=O)(O)c1ccc(N=Nc2ccccc2)cc1
Potency [1]: > 11.4 µM
activity change, negative = inhibition [2]: -9.23%
Potency [3]: inactive
activity change, negative = inhibition [4]: 7.04%
activity, negative = inhibition [5]: 0.896%
Potency [6]: > 46 µM
Potency [7]: > 9.22 µM
Potency [8]: inactive
Potency [9]: inactive
Potency [11]: inactive

C[N+](C)(N)CCC[N+](C)(C)N
Potency [1]: > 11.4 µM
activity change, negative = inhibition [2]: 6.06%
Potency [3]: inactive
activity change, negative = inhibition [4]: 24.5%
activity, negative = inhibition [5]: 8.44%
Potency [6]: > 46 µM
Potency [7]: > 9.22 µM
Potency [8]: inactive
Potency [9]: inactive
Potency [11]: inactive
Potency [10]: inactive

CC(CC(=O)O)(CC(=O)O)C(=O)O
Potency [1]: > 11.4 µM
activity change, negative = inhibition [2]: -0.949%
Potency [3]: inactive
activity change, negative = inhibition [4]: 18.4%
activity, negative = inhibition [5]: 9.05%
Potency [6]: > 46 µM
Potency [7]: > 9.22 µM
Potency [8]: inactive
Potency [9]: inactive
Potency [11]: inactive
Potency [10]: inactive

C[C@H]1C[C@@H]2[C@H]3CCC4=CC(=O)C=C[C@@]4(C)[C@]3(Cl)[C@@H](Cl)C[C@]2(C)[C@]1(O)C(=O)COP(=O)(O)O
Potency [1]: > 11.4 µM
activity change, negative = inhibition [2]: -4.94%
Potency [3]: inactive
activity change, negative = inhibition [4]: 9.07%
activity, negative = inhibition [5]: 2.85%
Potency [6]: 0.0275 µM (active)
Potency [7]: 7.37 µM (active)
Potency [8]: inactive
Potency [9]: inactive
Potency [11]: inactive
Potency [10]: inactive

O=C(O)CSSCC(=O)O
Potency [1]: > 11.4 µM
activity change, negative = inhibition [2]: 5.08%
Potency [3]: inactive
activity change, negative = inhibition [4]: 15.8%
activity, negative = inhibition [5]: 17.7%
Potency [6]: > 46 µM
Potency [7]: > 9.22 µM
Potency [8]: inactive
Potency [9]: inactive
Potency [11]: inactive
Potency [10]: inactive

C[C@H]1[C@H](O)[C@@H](C)C=CC=CC=CC=CC=CC=CC=C[C@H](O[C@@H]2O[C@@H](C)[C@H](O)[C@@H](N)[C@@H]2O)C[C@@H]2O[C@](O)(C[C@@H](O)C[C@@H](O)[C@@H](O)CC[C@@H](O)C[C@@H](O)CC(=O)O[C@H]1C)C[C@H](O)[C@H]2C(=O)O
Potency [1]: > 11.4 µM
activity change, negative = inhibition [2]: -7.91%
Potency [3]: inactive
activity change, negative = inhibition [4]: -0.0379%
activity, negative = inhibition [5]: 6.85%
Potency [6]: > 46 µM
Potency [7]: > 9.22 µM
Potency [8]: inactive
Potency [9]: inactive
Potency [11]: inactive
Potency [10]: inactive

Clc1nc(NCCc2ccccc2)c2ncn(-c3ccccc3)c2n1
Potency [1]: > 11.4 µM
activity change, negative = inhibition [2]: -9.15%
Potency [3]: 0.501 µM (active)
activity change, negative = inhibition [4]: -0.663%
activity, negative = inhibition [5]: -22.9%
Potency [6]: > 46 µM
Potency [7]: > 9.22 µM
Potency [8]: inactive
Potency [9]: inactive
Potency [10]: 0.501 µM (active)

NCCCc1c(-c2ccccc2)nc(N)[nH]c1=O
Potency [1]: > 11.4 µM
activity change, negative = inhibition [2]: 0.759%
Potency [3]: inactive
activity change, negative = inhibition [4]: 4.17%
activity, negative = inhibition [5]: 9.18%
Potency [6]: > 46 µM
Potency [7]: > 9.22 µM
Potency [8]: inactive
Potency [9]: inactive
Potency [11]: inactive
